TRPV1 ag = human TRPV1 agonism; Q8NER1; TRPV1-expressing cells, Fluo-8 calcium influx, agonist mode; activation, % at 8.33 µM; actives 0.19% (n = 320,000); AID 540275; in the data active = activation above about 80%; inconclusive = between about 30% and that limit
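Cells expressing TRPV1 were dye-loaded with Fluo-8 and read kinetically: 10 s baseline, 3 min after compound (agonist portion), then 2 min after EC20 capsaicin (allosteric enhancer portion). Calcium-bound dye fluorescence at 480/520 nm.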
ELG1 repair inh = blocks ELG1-dependent DNA repair in HEK293T cells; Potency, µM (top dose mostly 46.1 µM), most hits filed as inhibitors; AID 504467; HEK293T ELG1-luciferase reporter, luminescence, 16 h; DNA damage induced by 5-fluorouridine; actives 2.3% (n = 330,000); note: nearly all actives have a fitted effect of over 55% in size
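Luminescence from the luciferase reporter, measured 30 min after ONE-Glo reagent at room temperature, was the read-out. Beforehand, 2,000 cells per well were exposed for 16 hr at 37 °C to 5-fluorouridine together with compound or vehicle.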
TRPV1 PAM = potentiators of human vanilloid receptor 1 (TRPV1) | potentiation, % at 8.33 µM | actives 0.02% (n = 320,000) | TRPV1-expressing cells, Fluo-8 calcium influx, capsaicin EC20 potentiation; in the data active = potentiation above about 80%; inconclusive = between about 30% and that limit
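Fluo-8 calcium influx in TRPV1-expressing cells, kinetic read (ex 480/em 520 nm). Compound added and read 3 min for agonist activity, followed by capsaicin at EC20 final and 2 min further read for enhancement.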
Giardia killer = kills Giardia lamblia | Giardia lamblia trophozoite viability | actives 0.15% (n = 340,000) | activity change, % at 7.66 µM, hits read low | AID 540267; in the data active = activity change below about -80%; inconclusive = between about -30% and that limit;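 note: parasites exposed to compound for two days anaerobically before the ATP read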
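Giardia lamblia trophozoites (100 cells/well) were incubated with compounds for 48 h at 37 deg C under anaerobic conditions. Viability was read as ATP content by one-step luminescence after 15-30 min at room temperature.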
FUS yeast rescue = suppressors of FUS proteinopathy in yeast. AID 1347120. actives 0.24% (n = 390,000). S. cerevisiae FUS-expressing, growth rescue, OD600, 24 h. Potency, µM (top dose mostly 76.6 µM), usual class: activators; note: nearly all actives have a fitted effect of over 55% in size
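Restored growth of FUS-toxic S. cerevisiae, read as 600 nm absorbance after 24 h at 30C in galactose medium (starting OD 0.005). Controls CP55940 and DMSO.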
A number is an active result; – = inactive; ? = inconclusive; · = no result given. Shown are actives, neighbours in structure and some others; about 2.3% of the full set was active somewhere. Unless noted, calls come from the whole dose curve; as a rule, active = well fitted curve in the direction sought with a large enough effect; inconclusive = small, poorly fitted or top-dose-only effect, or another doubt; inactive = no such curve, though single readings can be large; an effect the other way counts as inactive or inconclusive.

SMILES	TRPV1 ag	ELG1 repair inh	TRPV1 PAM	Giardia killer	FUS yeast rescue
Cc1nc2ccc3nc(NC(=O)c4ccc5c(c4)OCCO5)sc3c2s1	–	?	–	–	–
Brc1ccc2ncnc(Nc3cccc4ccccc34)c2c1	?	–	–	–	–
C=CC[C@@H]1C=C[C@H](O/N=C/c2ccc(C(=O)N3[C@H](c4ccc(C)cc4)[C@@H](C)CC[C@H]3C(=O)OC)cc2)[C@@H](CO)O1	–	18.4µM	–	·	·
O=C(CCl)N(c1ccccc1)c1c[nH]c2ccccc12	–	20.6µM	–	–	·
O=C(c1ccc(Cl)c(S(=O)(=O)N2CCCC2)c1)N1CCN(c2ccc(F)cc2)CC1	–	21µM	–	–	–
Cc1nc2ccccc2cc1OCc1ccc(Cl)cc1	83.4	?	–	–	–
CCCC(=O)Nc1nc(C)c(-c2csc(Nc3ccc(Cl)cc3)n2)s1	–	?	–	–	?
CC(C)Oc1ccc(CNC(=O)C2COc3ccccc3C2)cc1 (configuration not stated)	·	·	·	·	–
CCN(Cc1ccc2c(c1)OCCO2)C(=O)CSc1nc(C)nc2sc(C)c(C)c12	–	13µM	–	–	?
Cc1ccc(-c2nc(C(Cl)Cl)c3ccccc3n2)cc1	–	23µM	–	–	–
CCN1CCN(C(=O)c2ccc3c(c2)N(Cc2ccc(Cl)cc2)C(=O)c2ccccc2S3(=O)=O)CC1	·	·	·	·	–
Cc1ccc(-n2c(C)cc(/C=C3\SC(=O)NC3=O)c2C)cc1	–	?	–	–	–
CCOc1nc2c(c(-c3cccs3)c1C#N)Cc1ccccc1-2	–	–	–	–	–
Cc1ccc(C(=O)NCCC(C)C)cc1NC(=O)c1nsc2ccccc12	·	·	·	·	–
CC(=O)N1CCN(c2ccc(Nc3ncnc4c3oc3ccccc34)cc2)CC1	–	?	–	–	–
CCn1nc(-c2ccc(C)cc2)nc2c(=O)n(C)c(=O)nc1-2	·	·	·	-102.2	·
COc1cccc(/C=N/Nc2ncnc(Cl)c2N)c1O	–	–	–	–	–
COc1ccc(Oc2ccc3c(C(F)(F)F)cc(C(F)(F)F)nc3n2)cc1	–	–	–	–	–
COC(=O)[C@]12CCCCC=C1N(CCc1ccc(OC)c(OC)c1)C(=O)[C@H](CC(=O)NCc1cccc(C(F)(F)F)c1)C2	·	·	·	·	4.5µM
O=C(CN1CCN(c2ccc(O)cc2)CC1)Nc1cc(S(=O)(=O)N2CCCC2)ccc1Cl	–	23.1µM	–	–	?
CCOc1cc(/C=C2\C(=O)N(Cc3ccc(C)cc3)C(C)=C2C(=O)OC)ccc1O	–	13µM	–	–	–
CN(c1cccc(NC(=O)c2ccc(N(C)S(=O)(=O)c3ccccc3)cc2)c1)S(C)(=O)=O	–	16.4µM	–	–	–
Cc1ccccc1Nc1nc(-c2sc(NC(=O)c3ccco3)nc2C)cs1	–	?	–	–	–
O=C(CN1CCN(c2ccc(O)cc2)CC1)Nc1cc(S(=O)(=O)N2CCCCC2)ccc1Cl	–	16.4µM	–	–	–
CCCc1nn2c(=O)cc(COC(=O)c3ccccc3NC(=O)COc3ccccc3F)nc2s1	·	·	·	·	–
SMILES	TRPV1 ag	ELG1 repair inh	TRPV1 PAM	Giardia killer	FUS yeast rescue
COc1ccccc1CN(Cc1nc2ccccc2c(=O)[nH]1)S(=O)(=O)c1ccc(C)cc1	–	23µM	–	–	–
CN(C)CCNc1ccc2ncn3c4ccc(O)cc4c(=O)c1c23	·	·	·	–	·
NC(=O)c1c(NC(=O)CS(=O)(=O)c2ccc(Cl)cc2)sc2c1CCCCC2	·	·	·	·	–
COc1ccc(-c2cc(C(=O)OCC(=O)N3CCCCC3)c3ccccc3n2)cc1OC	·	9.2µM	·	–	·
COC(=O)[C@]12C[C@H](CC(=O)NCC34CC5CC(CC(C5)C3)C4)C(=O)N(Cc3cccc4ccccc34)C1=C[C@H](C(C)C)O[C@@H]2C1CC1	·	·	·	·	–
COc1ccc(S(=O)(=O)n2ccnc2)cc1C(C)(C)C	·	·	·	·	–
CC(C)(C)OC(=O)N1CCC(c2c(C(=O)Nc3ccc4c(c3)OCCO4)cnn2-c2ccc(F)cc2F)CC1	·	·	·	·	–
CCCCOC(=O)Nc1ccc(C(C)C)cc1	81	?	–	–	–
COc1ccc(-n2cc(C(=O)Nc3ccccc3C#N)c3ccccc3c2=O)cc1	·	·	·	·	–
CC1=CC(C)C(/C=N/N=C(N)N)C(C)C1 (configuration not stated)	–	5.8µM	–	–	–
